Where “and” joins values, the source holds several entries; their conditions need not be identical. Equal entries are not always repeated. Compounds without any hit were thinned out: in the full panel of roughly 79,000, 15% have a hit. Calls of active or inactive are those of the source. Rule as the data show it: active = growth inhibition above about 70%; inactive = the rest.

The nature of the test: NCI Yeast Anticancer Drug Screen. Data for the rad50 strain (AID 155).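 Also: 0% = growth of vehicle-only cultures of the same strain.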 The settings on record: S. cerevisiae rad50 strain growth inhibition; at 50.0 µM (retest, dose inferred, filed as 5.0); hits give high values. A digest of the protocol:
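A DNA repair-deficient yeast mutant serves as the test organism; compound-induced growth inhibition is calculated against vehicle-treated cells.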
As to `Cc1cc(C)c(O)c(C)c1.[Hg]`, the growth inhibition was 98% (active).

`CC(O)C(=O)O.CC(O)C(=O)O.[Ni]` (centres undefined): the growth inhibition is 7% (inactive).

In the case of `CC(=O)OC1C(=O)OCC23CCC4(C)OC4C2OC2CC(OC(=O)/C=C/C=C/C(=O)OCCC1C)C3(C)C21CO1` (centres undefined), the growth inhibition was 99% (active).

`CN1C(=O)CC[C@@]2(C)C1=CC[C@H]1[C@@H]3CC[C@H](O)[C@@]3(C)CC[C@@H]12`: the growth inhibition is 64% (inactive).

`CC[C@H](C)c1occ2c(O)c(C(=O)O)c(=O)cc-2c1C`: the growth inhibition was 98% (active).

Regarding `O=[N+]([O-])[O][Tl]([c]1ccccc1)[c]1ccccc1`, the growth inhibition was 41% (inactive).

As for `CCCC[CH2][Sn]([CH2]CCCC)[CH2]CCCC.CCCC[CH2][Sn]([CH2]CCCC)[CH2]CCCC`, the growth inhibition was 99% (active).

Consider `Nc1cc(Cl)ccc1C(=O)c1ccccc1Cl`, for which the growth inhibition was 98% (active).

Consider `CC(Br)CN1CCOCC1` (centres undefined), for which the growth inhibition was 97% (active).

In the case of `C(CCC[Te][Te]CCCCCCOC1CCCCO1)CCOC1CCCCO1` (centres undefined), the growth inhibition was 39% (inactive).

`CN1CN(c2ccccc2)C2(CCN(C3Nc4ccccc4O3)CC2)C1=O` (centres undefined): the growth inhibition is 33% (inactive).

Regarding `[CH3][Sn]([CH3])([Cl])[c]1cc[c]([Sn]([CH3])([CH3])[Cl])cc1`, the growth inhibition is 84% (active).

Turning to `O=[C-]CCCCCC[C-]=O.[C-]#[O+].[C-]#[O+].[C-]#[O+].[C-]#[O+].[Fe+6].[Fe+6].[c-]1[c-][c-][cH-][c-]1.[c-]1[c-][c-][cH-][c-]1`, the growth inhibition was 97% (active).

`CCOC(=O)NC(=S)[S][Sb]([S]C(=S)NC(=O)OCC)[S]c1nc2ccc(N=Nc3ccc(NS(=O)(=O)c4ccc(NC(=O)C(N5CC5)(N5CC5)N5CC5)cc4)cc3)cc2s1`: the growth inhibition is 99% (active).

For `CCC[N+](CCC)(CCC)CCC.N#CN=C([SH2+])[SH2+].N#CN=C([SH2+])[SH2+].[Pt+2]`, the growth inhibition was 7% (inactive).

For the molecule `CCCCCCCC/C=C\CCCCCCCCN1CC(C(=O)[O][Pb]([CH2]C)([CH2]C)[CH2]C)CC1=O` (centres undefined), the growth inhibition is 77% (active).

Consider `O=c1[nH]cc(Cn2cnc3ncccc3c2=O)c(=O)[nH]1`, for which the growth inhibition is -4% (inactive).

`CC(C)(C)C1=CC(=C/C=C/c2cc(C(C)(C)C)[o+]c(C(C)(C)C)c2)C=C(C(C)(C)C)O1`: the growth inhibition was 93% (active).

Consider `S=C(S)N1CCCCC1`, for which the growth inhibition was 57% (inactive) and 13% (inactive).

For the molecule `CN[C@H]1C[C@@H]2O[C@@](C)([C@H]1OC)n1c3ccccc3c3c4c(c5c6ccccc6n2c5c31)C(=O)NC4`, the growth inhibition is 99% (active).

As for `CC(C)(C)OOC(=O)c1ccccc1`, the growth inhibition was 99% (active).

As to `ClCCN(CCCl)CCN1c2ccccc2Sc2ccc3ccccc3c21`, the growth inhibition is 31% (inactive).

Take `CCOC(=O)c1ccccc1N`: the growth inhibition is 4% (inactive).

Consider `Cn1cnc(C(=N)[Se])c1N`, for which the growth inhibition was 94% (active).

On to `Cc1ccc(NP(=O)(Oc2ccccc2)N(CCCl)CCCl)cc1` (centres undefined), for which the growth inhibition is 10% (inactive).

For the molecule `CCOC(=O)C1=C(C)NC(=O)NC1c1ccc(N(CCCl)CCCl)cc1Cl` (centres undefined), the growth inhibition was 78% (active).

As to `ClC(C[n+]1ccccc1)c1ccccc1` (centres undefined), the growth inhibition is 22% (inactive).

For `CCCCCCCC1(c2ccc(N)cc2)CCC(=O)NC1=O` (centres undefined), the growth inhibition is 36% (inactive).

Regarding `COC(=O)C(CCCN=C(N)N[N+](=O)[O-])NC(=O)c1ccc2c(c1O)C(=O)c1ccccc1C2=O` (centres undefined), the growth inhibition was 15% (inactive).

On to `Cc1cc(N(CCCl)CCCl)ccc1CN1CCCN(Cc2ccc(N(CCCl)CCCl)cc2C)C1c1ccc(N(CCCl)CCCl)cc1C`, for which the growth inhibition is 98% (active).

On to `c1ccc([CH2][Pb]([c]2ccccc2)([c]2ccccc2)[c]2ccccc2)cc1`, for which the growth inhibition was 96% (active).

Consider `C[CH2][Sn][CH2]C.c1cc[c]([Ge]([c]2ccccc2)[c]2ccccc2)cc1.c1cc[c]([Sn]([c]2ccccc2)[c]2ccccc2)cc1`, for which the growth inhibition is 96% (active).

As to `CCC1(C2=CCCCC2)C(=O)NC(=S)NC1=O`, the growth inhibition is 62% (inactive).

`N#CC(=C=N)N=C(F)C(C#N)=C(C#N)C#N`: the growth inhibition was 68% (inactive).

On to `N#C[SH2+].N#C[SH2+].N#C[SH2+].N#C[SH2+].[Cu+2].c1ccc(C[P+](c2ccccc2)(c2ccccc2)c2ccccc2)cc1`, for which the growth inhibition is 87% (active).

As for `CC#N.FC(F)(F)C#CC(F)(F)F.FC(F)(F)C#CC(F)(F)F.FC(F)(F)C#CC(F)(F)F.[W]`, the growth inhibition was 99% (active).

On to `CC(C)c1cccc(C(C)C)c1NC(=O)C(=O)CC(=O)CC(c1ccccc1)c1c(O)c2ccccc2oc1=O` (centres undefined), for which the growth inhibition was 8% (inactive).

Consider `CCN(CCCl)c1ccc(/C=C/C2=[N+](C)c3ccccc3C2(C)C)c(C)c1`, for which the growth inhibition is 98% (active).

For `Cc1cc(C)[n+](CCOc2ccc(/C(=C(/Cl)c3ccccc3)c3ccccc3)cc2)c(C)c1`, the growth inhibition is 99% (active).
